An excerpt weighted towards active compounds, which were near 5.7% of everything screened.
rCAG RNA binder: binders of r(CAG) RNA repeats, primary screen, biochemical, fluorescence; r(CAG) RNA repeat, TO-PRO-1 dye displacement fluorescence; hit rate 1.3% among 370,000; AID 651821, 2012; inhibition, % at 3 µM;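 active = inhibition above the plate cutoff, the mean of all test compounds on that plate plus 3 SD, cut at about 35% in these data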;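 also: higher means more dye released from RNA so lower well fluorescence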
NR3A LBD binder: binders of NR3A ligand-binding domain, primary screen, biophysical, differential scanning fluorimetry, uHTS; NR3A LBD differential scanning fluorimetry, Tm shift; 0% = protein alone, 100% = glycine-bound protein; Glutamate receptor ionotropic, NMDA 3A (GRIN3A) ligand-binding domain; Tm shift relative to glycine control, % at 25 µM; hit rate 2.5% among 340,000; AID 1259313, 2017;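 active = melting temperature shift of at least 10% of the positive control shift, at one fixed dose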
Myeloid diff 2: induction of myeloid progenitor differentiation, primary screen, cell-based, flow cytometry, MLPCN library; ER-HoxA9 myeloid progenitors, lysozyme-GFP differentiation; calls only at 10 µM; hit rate 1% among 360,000; AID 624256, 2012;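 active = normalized GFP-positive differentiation at or above the plate's own cutoff, the solvent-only control mean plus 3 SD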;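 also: cells exposed to compound for four days before flow analysis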
MPTP inh: mitochondrial permeability transition pore inhibitors, primary screen, biochemical, isolated mouse mitochondria, absorbance; inhibition, % at 10 µM; Ca2+ swelling absorbance, 30 min; hit rate 1.4% among 360,000;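 active = inhibition of 50% or more, scaled per plate between neutral and stimulator controls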
FAS TE block: FAS thioesterase domain inhibitors, primary screen, biochemical, fluorescence intensity, uHTS. inhibition, % at 15 µM. Fatty acid synthase (Homo sapiens), P49327. hit rate 0.67% among 360,000. recombinant FAS-TE, OMFH fluorogenic substrate, fluorescence endpoint;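 active = compounds whose normalised, plate-corrected inhibition of enzyme fluorescence in the single-dose primary screen is 50% or more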
Each line names hits and unclear results; the compound was inactive in the other large screens.

N#CC12CCCCC1CC1CCCCC1(C#N)N2Cc1ccccn1 (stereo not given)	NR3A LBD binder 10
COc1ccc(-c2c(C)nn3c(-c4ccccc4)cc(C)nc23)cc1	NR3A LBD binder 15.3
COc1ccc2[nH]cc(CCn3ccc(O)c(C/C=C/c4ccccc4)c3=O)c2c1	NR3A LBD binder 13
COc1ccc(NC2CCCN(C(=O)c3cc(CC(C)C)nc(N)n3)C2)cc1 (stereo not given)	none
O=C(O)CCCN1C(=O)/C(=C\c2ccccc2OCc2ccccc2)SC1=S	rCAG RNA binder 52
CN(c1ccccc1)S(=O)(=O)c1nnc(NC(=O)C2CCCCC2)s1	none
CC1CCN(S(=O)(=O)c2ccc3c(c2)c(=O)c(C(=O)N2CCOCC2)cn3C)CC1	none
CC[C@@]12C(=O)N(c3ccc(C)cc3)C(=O)N1[C@H](c1ccc(Br)cc1)[C@@H]1C(=O)N(C(C)(C)C)C(=O)[C@@H]12	none
Cc1ccc(S(=O)(=O)N2CCC[C@H]2C(=O)Nc2ccc(F)cc2C)cc1	none
CC(Sc1nnc(Nc2ccccc2)s1)C(=O)Nc1nc(-c2ccccc2)cs1 (stereo not given)	Myeloid diff 2 active
Cc1ccc(NC2=CC(=O)CC(C)(C)C2)c(N)c1	Myeloid diff 2 active
O=[N+]([O-])c1ccc(N2CCCC2)cc1NC(c1ccccc1)c1ccccc1	NR3A LBD binder 14
CCC(C)(C)n1nnnc1C(C(C)C)N(CCN1CCOCC1)Cc1cc2cccc(C)c2[nH]c1=O (stereo not given)	none
COc1ccc(S(=O)(=O)Nc2ccc(S(=O)(=O)N(C)C)cc2)cc1[N+](=O)[O-]	none
CC(C)n1nnnc1C1(C)CSCC(=O)N1Cc1cccc(F)c1 (stereo not given)	none (no result: NR3A LBD binder, Myeloid diff 2, MPTP inh, FAS TE block)
CCOC(=O)CCn1nc(-c2ccc(Cl)cc2)cc1N	NR3A LBD binder 10.2
COc1ccc(/C=C2\CCCC3C2=NN(C(=O)c2ccco2)C3c2ccc(OC)c(OC)c2)cc1OC (stereo not given)	none
Cc1c(C(=O)Nc2ccccc2)cn2c(nc3ccccc32)c1C#N	none
Cc1ccc(S(=O)(=O)NNC(=O)c2sc(NS(=O)(=O)c3ccccc3)nc2C)cc1	none
COc1ccc(N)cc1-n1c(C)ccc1C	Myeloid diff 2 active
COc1ccc(-c2ccc3c(n2)CCCN3S(=O)(=O)c2ccc(C#N)cc2)cc1	none (no result: NR3A LBD binder, Myeloid diff 2, MPTP inh, FAS TE block)
COc1cccc(N2CCN(c3ccc(N4C(=O)CCC4=O)cc3[N+](=O)[O-])CC2)c1	none
COc1ccc(CN2C(=NC(=O)CCc3ccccc3)SC3CS(=O)(=O)CC32)cc1 (stereo not given)	none
COc1ccc(NC(=O)c2cc(-c3ccc(C)c(C)c3O)n[nH]2)cc1Cl	NR3A LBD binder 25
C[C@H]1C(c2ccc(F)cc2)=NN(c2ccccc2)[C@@H]1CO	none
N#C/C(=C\c1ccc(N2CCOCC2)c([N+](=O)[O-])c1)c1nc2ccccc2[nH]1	none
O=C(CSc1nnc(-c2ccc(O)cc2)o1)N1CCOCC1	none
COc1ccc([C@H](C#Cc2ccccc2)CC(=O)O)cc1OC1CCCC1	none (no result: NR3A LBD binder, Myeloid diff 2, MPTP inh, FAS TE block)
O=C(Nc1nc(-c2ccccc2)ns1)c1cccs1	NR3A LBD binder 19
CC(=O)/C=C\c1cn(-c2ncc(C(F)(F)F)cc2Cl)c2ccccc12	NR3A LBD binder 13.6
CCCCN(CCCC)S(=O)(=O)c1ccc(NS(=O)(=O)c2ccc(NC(C)=O)cc2)cc1	NR3A LBD binder 12.8 (no result: rCAG RNA binder)
CCn1c(SCC(=O)Nc2ccc(NC(C)=O)cc2)nc2c([nH]c3ccccc32)c1=O	NR3A LBD binder 12
COc1ccc(C(c2nnnn2C(C)(C)C)N2CCN(c3nc4ccccc4s3)CC2)cc1 (stereo not given)	NR3A LBD binder 13
Cc1ccc(C)c(NC(=O)c2cc(-c3cc(C)c(C)cc3O)n[nH]2)c1	NR3A LBD binder 28
CCNC(=O)c1cccc(NC(=O)c2cc(C3CC3)nc3c2cnn3C(C)C)c1	none
COCc1cc(N2CCNC[C@H]2C)ccc1N1C[C@@H](C)O[C@@H](C)C1	none (no result: NR3A LBD binder, Myeloid diff 2, MPTP inh, FAS TE block)
CCOC(=O)c1ccc(NC(=O)CN(C)S(=O)(=O)c2ccc(OC)cc2)cc1	Myeloid diff 2 active
COc1ccc(Nc2nc(-c3ccncc3)nc3ccccc23)cc1	none
O=C(CNc1ccc2ccccc2c1)N/N=C/c1ccc(OC(=O)/C=C/c2ccco2)cc1	NR3A LBD binder 21
Nc1cc(Cl)nc(N/N=C/c2ccc([N+](=O)[O-])cc2)n1	NR3A LBD binder 20.6
Cc1ccnc(NS(=O)(=O)c2ccc(N3C(=O)c4c(Cl)c(Cl)c(Cl)c(Cl)c4C3=O)cc2)n1	NR3A LBD binder 28
O=C(Nc1nccs1)c1sc2ccccc2c1Cl	none

Screens: PubChem, several laboratories
